Results filed as inconclusive are left out. Values without a mark were called inactive. Activity calls are given as the source filed them. Unless noted, calls follow the shape of the dose curve; as a rule, active = well fitted curve in the direction sought with a large enough effect in the repeat runs; inconclusive = weak or mixed curves; inactive = no such curve, though single readings can be large; an effect the other way counts as inactive or inconclusive.

Experimental findings from PubChem BioAssay (Tox21) are described below.

Assay [1] in a line: qHTS assay to identify small molecule that activate the aryl hydrocarbon receptor (AhR) signaling pathway - cell viability counter screen (AID 743086).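 Also: HepG2 liver cells carrying the AhR DRE luciferase reporter; series mostly up to about 70 µM; nearly all actives have a fitted effect of over 45% in size.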 The method, boiled down: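 HepG2-AhR-luc (HG2L7.5c1) cells, 4000/well, treated 24 h at 37 C with compound; viability measured as CellTiter-Fluor fluorescence after 30 min in the same wells as the luciferase read.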
For orientation: qHTS replaces the single test concentration by a dilution series.

Assay [2] is described as follows: qHTS assay to identify small molecule antagonists of the peroxisome proliferator-activated receptor gamma (PPARg) signaling pathway - cell viability counter screen (AID 743194). Also: nearly all actives have a fitted effect of over 55% in size. The method, boiled down:
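Cytotoxicity counter screen in PPARg-bla HEK293H cells, same wells as reporter assay. Compounds plus 50 nM rosiglitazone (final) for 17 h at 37 C, then viability read by CellTiter-Glo luminescence.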

Assay [3] in a line: qHTS assay for small molecule activators of the heat shock response signaling pathway - cell viability counter screen (AID 743209). Also: nearly all actives have a fitted effect of over 50% in size. The method, boiled down: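 To flag cytotoxic compounds, HSE-bla HeLa cells plated at 1500 cells/well were dosed for 5 h at 37 C, followed by the reporter FRET read and then CellTiter-Glo, with luminescence recorded 30 min after reagent addition.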

Assay [4] is described as follows: qHTS assay for small molecule activators of the heat shock response signaling pathway (AID 743210; active = well fitted activation curve with a large enough effect in the signal ratio in the repeat runs, with a control signal flat, not every such curve was filed as active; the % refers to the signal ratio; also: series mostly up to about 63 µM). The method, boiled down: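 Beta-lactamase reporter read-out: FRET substrate fluorescence after 2.5 h at RT, following 5 h compound treatment at 37 C of HeLa cells carrying HSE-driven bla reporter; quantitative HTS format.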
A short description of assay [5]: qHTS assay to identify small molecule agonists of the peroxisome proliferator-activated receptor delta (PPARd) signaling pathway - cell viability counter screen (AID 743211). Also: nearly all actives have a fitted effect of over 55% in size. The method, boiled down:
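HEK293H PPARd-bla, 3000 cells/well; 5 h preincubation 37C/5% CO2; cpd in DMSO, 17 h 37C; B/G FRET substrate 2 h RT; CellTiter-Glo 30 min RT, luminescence.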

Assay [6] can be described thus: qHTS assay for small molecule agonists of the antioxidant response element (ARE) signaling pathway (AID 743202; active = well fitted activation curve with a large enough effect in the signal ratio in the repeat runs, not every such curve was filed as active; the % refers to the signal ratio; also: potency is read from the fitted curve at half-maximal effect). The procedure, abridged: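 HepG2 ARE-bla reporter line, 2,000 cells/well; 5 h preincubation 37 C/5% CO2; compound (DMSO) 16 h 37 C; B/G FRET substrate 2 h RT; fluorescence intensity.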
Assay [7] is described as follows: qHTS assay for small molecule agonists of the antioxidant response element (ARE) signaling pathway - cell viability counter screen (AID 743203; calls by dose curve; also: nearly all actives have a fitted effect of over 55% in size). The method, boiled down: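 Parallel cytotoxicity read-out for the ARE-bla screen: HepG2 reporter cells, 16 hrs with compounds, then CellTiter-Glo luminescence.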
Assay [8] concerns the target Peroxisome proliferator-activated receptor gamma (Homo sapiens) (UniProt P37231). Description: qHTS assay to identify small molecule antagonists of the peroxisome proliferator-activated receptor gamma (PPARg) signaling pathway (AID 743191; calls by dose curve; also: series mostly up to about 63 µM; nearly all actives have a fitted effect of over 30% in size). The procedure, abridged: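 GeneBLAzer PPARg UAS-bla HEK293H cells, 5 h post-plating, exposed to compounds 17 h at 37C. LiveBLAzer B/G FRET substrate added for 1 h at room temperature; beta-lactamase reporter read by fluorescence intensity.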

For assay [9] the target is unchanged. As to the kind of experiment: qHTS assay to identify small molecule agonists of the peroxisome proliferator-activated receptor gamma (PPARg) signaling pathway (AID 743094; active = well fitted activation curve with a large enough effect in the signal ratio in the repeat runs, not every such curve was filed as active; the % refers to the signal ratio). The method, boiled down:
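Fluorescence-based beta-lactamase readout in HEK293H PPARg UAS-bla cells after 17 h compound exposure (37C) and 1 h B/G FRET substrate incubation at room temperature.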

Sequence of Peroxisome proliferator-activated receptor gamma (Homo sapiens) (P37231 whole entry, looked up): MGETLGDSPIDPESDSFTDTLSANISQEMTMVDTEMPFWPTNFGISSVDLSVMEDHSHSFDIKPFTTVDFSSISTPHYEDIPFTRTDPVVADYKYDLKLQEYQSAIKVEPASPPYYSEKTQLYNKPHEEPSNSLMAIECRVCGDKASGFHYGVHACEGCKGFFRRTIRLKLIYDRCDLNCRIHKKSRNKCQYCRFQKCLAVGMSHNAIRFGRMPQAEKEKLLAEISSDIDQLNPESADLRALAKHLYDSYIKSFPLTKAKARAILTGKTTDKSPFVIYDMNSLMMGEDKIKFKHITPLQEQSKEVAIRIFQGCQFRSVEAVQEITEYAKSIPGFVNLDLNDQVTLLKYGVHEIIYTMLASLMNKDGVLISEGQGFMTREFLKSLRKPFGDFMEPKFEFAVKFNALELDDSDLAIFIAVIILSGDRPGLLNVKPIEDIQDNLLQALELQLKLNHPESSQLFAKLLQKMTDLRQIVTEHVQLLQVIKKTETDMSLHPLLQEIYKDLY

As to `NNC(=O)OCc1ccccc1`, the outcome in assay [1], in assay [2], in [4] and in assay [5] was inactive. The Potency result in assay [3] was “inactive”.

For the compound `CO/N=C(\C(=O)O)c1csc(NC(=O)CCl)n1`, the call in [2], in assay [7] and in assay [4] was inactive. The Potency in assay [6] is 13.3 µM (active). Also, the Potency result in assay [3] is “inactive”.

Regarding `CCC(C)(C)C`, the outcome in assay [1], in [2], in [7], in assay [4] and in assay [5] was inactive. The Potency result in [6] and in assay [3] was “inactive” in each case.

`CCCc1ncc(C(=O)O)s1`: the compound was called inactive in [8], in [2], in [7], in assay [4] and in assay [5]. Besides, the Potency entry in assay [6] and in [3] was “inactive” throughout.

Take `COC(=O)c1ccc(NC(C)=O)cc1OC`: the result in assay [8], in [2], in [7], in [4] and in [5] was inactive. In addition, the Potency result in assay [6] and in assay [3] was “inactive” each time.

With `O=C(O)Cc1ccccc1Oc1ccc(Cl)cc1Cl`, the result in assay [9], in assay [2], in assay [7], in [4] and in assay [5] was inactive. Besides, the Potency result in [3] is “inactive”.

As for `CN(C)c1ccncc1`, the outcome in assay [1], in [2], in assay [7], in assay [4] and in assay [5] was inactive. Besides, the Potency result in [6] and in assay [3] was “inactive” throughout.

`CC(=O)c1ccc(O)c(C(N)=O)c1`: the compound was called inactive in assay [8], in assay [2], in assay [7], in assay [4] and in assay [5]. Besides, the Potency entry in assay [6] and in assay [3] was “inactive” throughout.

With `Cc1cc2c(cc1CC(=O)c1sccc1S(=O)(=O)Nc1onc(C)c1Cl)OCO2`, the result in [2], in [7], in assay [4] and in assay [5] was inactive. Moreover, the Potency entry in [3] is “inactive”.

As to `O=C1CCCc2c(O)cccc21`, the outcome in [8], in assay [7], in [4] and in assay [5] was inactive. Moreover, the Potency entry in assay [3] was “inactive”.

For `O=Cc1ccc(C(=O)O)cc1`, the compound was called inactive in [1], in assay [8], in [7], in [4] and in [5]. Also, the Potency entry in assay [3] is “inactive”.

With `CCCCc1ccc(Cl)cc1`, the compound was classed as inactive in assay [1], in [8], in [2], in assay [7] and in assay [4]. The Potency result in assay [3] was “inactive”.

On to `COc1ccccc1N1CCN(CC(O)COc2cc(OC)c(OC)c(OC)c2)CC1` (stereo not given), for which the compound was called inactive in assay [8], in [2], in assay [7], in assay [4] and in assay [5]. The Potency result in assay [3] was “inactive”.

Take `CCCCC(O)/C=C(C)/C=C/C=C/C(=O)N1CCCC1=O` (stereo not given): the result in [8], in assay [2], in [7], in assay [4] and in [5] was inactive. In addition, the Potency entry in assay [6] and in [3] was “inactive” each time.

On to `Clc1ccc2c(c1)Nc1ccccc1S2`, for which the compound was classed as inactive in assay [2], in [4] and in [5]. In [6], the Potency is 29.8 µM (active). Further, the Potency entry in assay [3] was “inactive”.

As to `N#Cc1cc(NC(=O)C(=O)O)c(Cl)c(NC(=O)C(=O)O)c1`, the compound was called inactive in [8], in assay [7], in assay [4] and in assay [5]. In addition, the Potency entry in [6] and in assay [3] was “inactive” throughout.

With `C[C@@H]1CCC[C@H](C)N1CCCC(O)(c1ccccc1)c1ccccn1` (stereo not given in full), the compound was classed as inactive in assay [8], in assay [2], in assay [7], in assay [4] and in assay [5]. Further, the Potency entry in [6] and in assay [3] was “inactive” each time.

For the compound `Cc1cc(=O)oc2cc(O[C@@H]3SC[C@@H](O)[C@H](O)[C@H]3O)ccc12`, the call in [8], in [2], in assay [7], in assay [4] and in assay [5] was inactive. Also, the Potency result in assay [6] and in [3] was “inactive” throughout.

Turning to `CC(=O)OC1CCC(C(C)(C)C)CC1` (stereo not given), the call in assay [1], in [2] and in assay [4] was inactive. In addition, the Potency entry in assay [6] and in assay [3] was “inactive” throughout.

As for `COc1cc(S(N)(=O)=O)cc(C(=O)O)c1OC`, the call in assay [8], in assay [2], in assay [7], in [4] and in assay [5] was inactive. The Potency entry in [6] and in assay [3] was “inactive” in each case.

Regarding `Cc1nnc(C(=O)NC(C)(C)c2nc(C(=O)NCc3ccc(F)cc3)c(O)c(=O)n2C)o1`, the compound was classed as inactive in assay [1], in assay [2], in [7], in assay [4] and in assay [5]. Also, the Potency entry in assay [3] is “inactive”.

For `CC(C)(C)c1ccc(C(=O)CCCCl)cc1`, the Potency result in assay [6] and in assay [3] was “inactive” in each case. The compound was classed as inactive in assay [7] and in [4].

For the compound `CCN(CC)CC(=O)Oc1ccc(NC(C)=O)cc1`, the compound was called inactive in assay [8], in [2], in [7], in assay [4] and in assay [5]. The Potency result in assay [6] and in assay [3] was “inactive” in each case.

Turning to `CCOC(=O)CN1CCCC1=O`, the call in [2], in assay [7], in [4] and in assay [5] was inactive. Moreover, the Potency entry in assay [6] and in assay [3] was “inactive” each time.

As for `CC(=O)/C=C/C=C1/C2CCC(C2)C1(C)C` (stereo not given), the compound was classed as inactive in [8], in [4] and in assay [5]. Also, the Potency result in assay [6] was “inactive”.

Regarding `O=C1Nc2ccccc2C1=O`, the call in assay [1], in [7], in [4] and in assay [5] was inactive. Also, the Potency in assay [6] was 27.1 µM (active). Besides, in assay [3], the Potency entry was “inactive”.

Regarding `NC(=O)CC[C@@H](N)C(=O)O`, the call in [1], in [8], in assay [2], in assay [4] and in [5] was inactive. The Potency entry in [3] was “inactive”.

Take `CC(C)C(=O)Nc1cccc(C2CN3CCSC3=N2)c1` (stereo not given): the Potency result in assay [3] was “inactive”. The call in assay [4] and in assay [5] was inactive.

Take `COC(=O)c1cc(Cl)c(NC(C)=O)cc1OC`: the outcome in assay [8], in [2], in assay [7], in assay [4] and in assay [5] was inactive. For the same compound, the Potency entry in assay [6] and in assay [3] was “inactive” each time.

Take `CC(=O)OCC(=O)[C@@]1(O)CC[C@H]2[C@@H]3CCC4=CC(=O)C=C[C@]4(C)[C@H]3[C@@H](O)C[C@@]21C`: the call in [1], in assay [2] and in [5] was inactive. In addition, the Potency entry in [6] is “inactive”.

Take `CC(=O)O[C@@H]1CC2C3CCc4cc(OC(=O)c5ccccc5)ccc4C3CCC2(C)[C@H]1OC(C)=O` (stereo not given in full): the result in assay [2], in [7], in assay [4] and in [5] was inactive. Moreover, the Potency entry in assay [6] and in [3] was “inactive” in each case.

On to `NNC(=O)CCCCC(=O)NN`, for which the compound was classed as inactive in assay [9], in [8], in assay [2], in [7], in assay [4] and in assay [5]. The Potency result in assay [6] and in [3] was “inactive” each time.
